Source: PubChem BioAssay
Cycloheximide cs: counter-screen for Shiga toxin inhibitors: cycloheximide protein synthesis inhibition. cell reporter, cycloheximide protein synthesis inhibition counterscreen. 300,000 compounds, 12% hits. max response, %; in the data active = max response mostly above about 13%, no sharp cut-off; inactive = mostly below about 14%; also: read at 38.3 µM for the half of the compounds with a filed dose; 0% is about no effect
Pf growth 96h: inhibits malaria parasite growth, 96 h | AID 504834 | 320,000 compounds, 6.9% hits | P. falciparum luciferase reporter growth, 96 h | Potency, µM (series often up to 28.7 µM), for the others: at the top dose activity change, negative = inhibition, usual class: inhibitors; also: potency is read from the fitted curve at half-maximal effect; % is scaled to controls: 0 for no effect and ±100 for the full control effect
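Compounds incubated with erythrocytes infected by luciferase-expressing P. falciparum (2% hematocrit, 0.05% parasitemia final) for 96 hours, 37 C in 5% CO2. Growth inhibition scored as decreased luciferase luminescence.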
Pf growth 48h: P. falciparum growth inhibition at 48 hours (one generation) | Potency, µM (highest dose often 28.7 µM), for the others: at the highest dose activity change, negative = inhibition, most hits filed as inhibitors | 310,000 compounds, 5.9% hits | P. falciparum luciferase growth in erythrocytes, 48 h; also: potency is read from the fitted curve at half-maximal effect; % is scaled to controls: 0 for no effect and ±100 for the full control effect
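Compounds are pin-transferred into medium, infected erythrocytes (2% hematocrit, 0.1% parasitemia final) are added, and plates sit one parasite generation at 37 C in 5% CO2. Detection reagent is then added and luminescence measured.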
Shiga toxin inh: inhibitors of Shiga toxin in Vero cells; 290,000 compounds, 9.2% hits; AID 2315; inhibition, % at 38.7 µM; Vero cells, Shiga toxin protein synthesis inhibition reporter; in the data active = inhibition mostly above about 28%, no sharp cut-off; inactive = mostly below about 43%; also: 0% is about no effect
HCMV antiviral: human cytomegalovirus inhibition; HFF cells, HCMV-luciferase reporter, 72 h; active compounds read low; activity change, negative = inhibition, % at 57.5 µM; 410,000 compounds, 4.5% hits; AID 1259415; in the data active = activity change below about -60%; inconclusive = no clear call, values can overlap the other calls; inactive = above about -39%; also: % is scaled to controls: 0 for no effect and ±100 for the full control effect
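Luciferase read-out from HCMV-luciferase-infected HFFs (MOI 1 PFU/cell) 72 h post infection at 37C; compounds added after 16 h cell attachment; activity normalized between buffer-only basal and Salinomycin (10uM) inhibitor controls.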
Numbers without * were called inactive; ? = inconclusive; . = no result given. This is a sample that favours compounds with a hit; in the whole collection about 20% have one here. Unless noted, calls follow the shape of the dose curve; as a rule, active = well fitted inhibition curve with a large enough effect; inconclusive = small, poorly fitted or top-dose-only effect, or another doubt; inactive = no such curve, though single readings can be large or run the other way.

SMILES	Cycloheximide cs	Pf growth 96h	Pf growth 48h	Shiga toxin inh	HCMV antiviral
CC1=C(C(=O)N2CCCCCC2)CC(CC(=O)NCCN2CCOCC2)C(=O)N1Cc1ccc(F)cc1 (configuration not stated)	.	.	.	.	-18.3
CCOC(=O)N1CCN(S(=O)(=O)c2cc([N+](=O)[O-])ccc2C)CC1	-2.1	131.4%	12.9%	-8.3	-13.2
COc1ccc(/C=C/C(=O)O)cc1O	.	2.1%	9.1%	.	5.9
CCC1SC2=NC(C)=C(C(=O)OCC(C)C)C(/C=C/c3ccccc3OC)N2C1=O (configuration not stated)	14.9	11.7µM*	?	1.3	-10.9
CC(C)(C)OC(=O)N1CCC[C@H]1c1nnc(SCC(=O)Nc2ccc(Br)cc2)o1	-2.9	2.2%	-3.0%	-14.9	16.7
CS(=O)(=O)N(Cc1ccccc1)c1ccccc1C(=O)Nc1ccccc1C(=O)NCc1ccco1	-1.0	?	.	-6.9	-2.7
O=C(NCC1CCCO1)c1cc2cc(F)ccc2[nH]1 (configuration not stated)	27.4*	?	.	38.4*	98.3
CC1CN=C(Nc2cccc3ccccc23)S1 (configuration not stated)	18.5*	15.2%	11.3%	37.0	7.4
C/C(=N\Nc1nc(N)cc(Cl)n1)c1ccc(F)cc1	41.3*	-1.0%	-11.7%	70.0*	-5.7
CC(=O)N1CCOc2ccc(S(=O)(=O)N3CCCC(C)C3)cc21 (configuration not stated)	9.6	11.7µM*	-7.2%	-5.7	0.0
Cc1cccc(NC(=O)c2cc(S(=O)(=O)N3CCCCC3)ccc2Cl)n1	.	?	9.28µM*	.	-16.5
O=C(CCc1ccccc1)NNC(=O)c1ccccc1Br	-4.1	36.1%	-12.0%	-6.9	-37.0
Cc1ccc(SCc2nc(N)nc(Nc3ccccc3C)n2)cc1C	10.3	?	-0.2%	8.3	-100.6*
COc1ccc(OC)c(/C=C2\SC(=S)N(Cc3cccnc3)C2=O)c1	-3.5	9.28µM*	-14.8%	-2.9	?
O=C1OC(c2cc(I)c(O)c(I)c2)(c2cc(I)c(O)c(I)c2)c2ccccc21	0.8	.	.	-1.9	2.9
COc1ccc(-n2c(SCC(=O)N(C)C3CCS(=O)(=O)C3)nc3ccc(O)cc3c2=O)cc1OC (configuration not stated)	.	.	.	.	5.5
CSCCC(NC(=O)COc1ccccc1)C(=O)N1CCCC(C(F)(F)F)C1 (configuration not stated)	.	-2.2%	?	.	1.8
COc1ccc(Cl)cc1S(=O)(=O)Nc1cccc(-c2ccc(N3CCOCC3)nn2)c1	.	.	.	.	25.2
O=C(Nc1ccccc1F)c1ccc2c(Cl)c3c(nc2c1)CCC3	.	.	.	.	-86.5*
Cc1ccc(F)cc1C(=O)N1CCCC(c2cc(C(=O)NCc3ccc(F)cc3)no2)C1 (configuration not stated)	.	.	.	.	-17.4
COc1ccc(Cl)cc1Nc1nc(-c2cccnc2)cs1	10.6	1.6%	?	-0.7	-37.6
Cc1cc(C)c(NC(=O)CCn2nnc3ccccc32)c(C)c1	-3.6	?	2.5%	2.8	10.1
Cc1ccc(-c2cc(C(=O)N/N=C/c3ccc(F)cc3)n[nH]2)o1	10.2	?	-1.1%	-5.9	-0.9
Cc1ccc(C)c(CN2C(=O)c3ccccc3S(=O)(=O)c3ccc(C(=O)N4CCN(Cc5ccccc5)CC4)cc32)c1	.	.	.	.	23.0
COc1ccc(S(=O)(=O)N2CCC3(CC2)CC(=O)c2ccccc2O3)cc1	.	26.7%	-0.6%	.	-27.8
SMILES	Cycloheximide cs	Pf growth 96h	Pf growth 48h	Shiga toxin inh	HCMV antiviral
Cc1ccc(NC(=O)CC2=NC(=O)C(CC(=O)Nc3ccccc3F)S2)cc1 (configuration not stated)	22.4*	19.6%	15.8%	90.4*	-19.9
Cc1cc(C)c2c(c1)-c1c(ssc1=S)C(C)(C)N2C(=O)CSc1nncn1C	-5.6	?	4.65µM*	-25.5	6.4
COc1cccc(CN2C(=NC(=O)CCC3CCCC3)SC3CS(=O)(=O)CC32)c1 (configuration not stated)	4.3	?	-20.7%	7.0	-32.5
CCCCNS(=O)(=O)c1cc2c3c(c1)CCN3C(=O)CC2	-6.4	68.7%	24.9%	-1.8	10.5
C#CC[N+](C)(C)CC#Cc1ccc(Cl)cc1	-5.8	?	1.65µM*	-6.0	-93.9*
N=C(N)SCc1ccc(O)c([N+](=O)[O-])c1	10.8	47.8%	49.6%	-2.7	22.9
O=C(CN1CCN(S(=O)(=O)c2ccc(Br)s2)CC1)N1CCCCC1	.	?	-11.7%	.	-35.8
O=C(Nc1ccc(Cl)cc1)OC1CN2CCC1CC2 (configuration not stated)	26.7*	35.9%	46.8%	42.0*	41.6
CCS(=O)(=O)NCCc1csc(-c2ccccc2)n1	57.0*	-0.1%	66.7%	70.5*	17.1
CCOC(=O)c1ccc(P(=O)(c2ccccc2)c2ccccc2)cc1	-1.6	-20.0%	-27.3%	.	-96.5*
CCOC(=O)CN(C(=O)Cn1nnc(-c2ccc(C)cc2)n1)C(CC)C(=O)NC1CCCC1 (configuration not stated)	-4.7	.	?	-8.9	46.2
Cc1ccc(C)c(N(C(=O)Cn2nnc3ccccc32)C(C(=O)NC(C)(C)C)c2ccsc2)c1 (configuration not stated)	-0.9	?	?	-8.8	-77.7*
Cc1ccc(C)c2[nH]c(=O)c(CN(Cc3ccc4c(c3)OCO4)Cc3nnnn3Cc3ccco3)cc12	-2.3	?	8.28µM*	-12.0	-8.1
CCc1ccc(S(=O)(=O)NCCc2csc(-c3ccccc3)n2)s1	2.6	?	-28.1%	-4.5	-63.1*
Cc1cccc(C(=O)NNC(=O)c2ccccc2O)c1	38.8*	0.0%	63.8%	37.5*	106.0
CCOc1ccc(N2CC(C(=O)NCC(=O)Nc3ccc(F)c(F)c3F)CC2=O)cc1 (configuration not stated)	.	-27.3%	-20.3%	.	-4.0
COc1ccc(C2=NN(C(=O)CCC(=O)O)C(c3ccc(F)cc3)C2)cc1 (configuration not stated)	6.9	14.7µM*	-25.2%	2.2	-8.5
C=CCn1c(C)cc(C(=O)COc2nncc3ccccc23)c1C	68.9*	21.7%	.	159.0*	59.2
CCOC(=O)N1CCC(NC(=O)CCc2c(C)nc3nc(C)nn3c2C)CC1	-2.5	?	5.2%	-5.6	-28.3
C[N+](C)(C)CC(=O)Nc1ccc(Cl)cc1C(=O)c1ccccc1	-0.9	20.2%	11.7µM*	19.0	-7.2
Cc1ccc(C(=O)NNC(=O)CSc2n[nH]c(-c3cccnc3)n2)cc1	-2.2	19.8%	32.8%	-5.1	-103.5*
O=c1[nH]c(-c2ccccc2)c(-c2ccccc2)o1	-3.5	0.7%	.	18.1	10.9
O=C(CCN1C(=O)/C(=C/c2cccs2)SC1=S)N1CCCCC1	6.4	22.4%	?	-2.2	-39.6
COc1ccc(C(=O)Nc2cccc(S(=O)(=O)NC3=NCCC3)c2)cc1OC	.	.	.	.	5.6
COc1cc(OC)cc(C(=O)OCC(=O)NC(c2ccccc2)c2ccccc2)c1	.	4.8%	-11.2%	.	-23.6
SMILES	Cycloheximide cs	Pf growth 96h	Pf growth 48h	Shiga toxin inh	HCMV antiviral
COc1cnc(-c2ccccn2)nc1NC(C)C	8.6	?	14.7µM*	49.3	-101.2*
Cc1ccccc1C(=O)N1CCN(C(c2ccccc2)c2ccccc2)CC1	-1.7	5.86µM*	10.4µM*	-6.2	38.0
O=C(c1ccc(Cl)cc1)N1CCN(CCOc2ccccc2)CC1	-1.2	-0.1%	.	-3.2	-10.4
COc1ccc(Nc2ccccc2N)cc1	27.7	?	?	43.6*	?
COc1ccccc1NS(=O)(=O)c1cc(NC(=O)c2ccc(NC(C)=O)cc2)ccc1N1CCOCC1	.	.	.	.	-8.1
CCC(C)C1O[C@]2(C=CC1C)CC1CC(C/C=C(\C)[C@H](OC3CC(OC)C(O[C@H]4CC(OC)[C@@H](O)C(C)O4)C(C)O3)[C@@H](C)/C=C/C=C3\COC4C(O)C(C)=C[C@H](C(=O)O1)[C@@]34O)O2 (some centres not stated)	.	13.5µM*	15.1µM*	.	.
